# Reference: PubChem BioAssay (NCI)
# This is part of a sample that, as a whole, favours compounds with a hit. Of some 83,000 tested, about 20% had one in any assay.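 Negative percent growth values reflect cell death: -40 means 40% of the cells present at the start died, and -100 means all died.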 A number with no mark means an inactive call. Activity calls are given as the source filed them. How the source made its calls: active means growth percent below 10; inactive means the rest.
# System: SF-268 CNS
# Experiment: NCI-60 one-dose screen, 48 h (100 = growth as untreated, 0 = no growth, -100 = all killed)
# Settings: 10 µM unless noted
row,SMILES,growth
1,OCCCCc1nccc2c1[nH]c1ccccc12,105%
2,CCCn1nc(-c2ccccc2)c2c(-c3ccccc3)onc2c1=O,89.2%
3,Cc1cc(N(CCCNc2ccnc3cc(Cl)ccc23)Cc2ccccn2)nc(N2CCCC2)n1,67.3%
4,C=C(C)[C@@H]1CC[C@]2(CN)CC[C@]3(C)[C@H](CC[C@@H]4[C@@]5(C)CCC(N)[C@@](C)(CO)[C@@H]5CC[C@]43C)[C@@H]12 (stereo partly drawn),-79.5% (active)
5,COc1ccc(-n2ncn(CCCCCCn3cnn(-c4ccc(OC)cc4)c3=O)c2=O)cc1,91.4%
6,O=C(NC1CCOCC1)c1ccc2c(c1)CN(c1ncc(Cc3cccc(-n4cccn4)c3)s1)CC2,80.4%
7,C=C(CNCCc1ccc(O)cc1)[C@@H]1CC[C@]2(COC3CCCCO3)CC[C@]3(C)[C@H](CC[C@@H]4[C@@]5(C)CCC(NCCO)C(C)(C)[C@@H]5CC[C@]43C)[C@@H]12 (stereo partly drawn),-87.9% (active)
8,Cc1c(C(=O)O[C@H]2[C@@H]3[C@H](C)CC[C@H]3[C@]3(C)O[C@@]2(C2CCCCC2)C[C@H]3OC(=O)CO)ccc2ccccc12,16%
9,COc1ccc(Oc2nc(Nc3ccc(N4CCCCC4)nc3)ncc2NC(=O)c2cc(OC)cc(OC)c2)cc1,46.3%
10,O=C(Oc1ccc[nH]c1=O)c1cc([N+](=O)[O-])cc([N+](=O)[O-])c1,116%
11,Cc1cc(N2CCCCC2)nc(N(CCNc2ccnc3cc(Cl)ccc23)Cc2ccccn2)n1,71.8%
12,CCCCOc1ccc(NC(=O)n2nc(N=NN(C)C)c3ccc(Cl)cc32)cc1,102%
13,O=C1NN(C(=O)c2ccc(O)cc2)C(c2ccccc2)=N/C1=C\c1cn(-c2ccccc2)nc1-c1ccccc1,96.8%
14,COC(=O)/C(=C\c1ccc(OC)cc1)C(=O)N1c2ccccc2Sc2ccccc21,54.6%
15,COc1ccc(Oc2nc(Nc3ccc(N4CCOCC4)nc3)ncc2NC(=O)c2cc(OC)cc(OC)c2)cc1,82.2%
16,NC(=O)c1c(NC(=O)c2ccc(C(F)(F)F)cc2Cl)sc2c1CCC(=O)C2,-2.06% (active)
17,O=C(NCCOCCOCCOCCNC(=O)c1cc2c(o1)C(=O)c1ccccc1C2=O)NC12CC3CC(CC(C3)C1)C2,-5.16% (active)

row,SMILES,growth
1,COC(=O)c1ccc(CSc2nnc(-c3ccncc3)o2)cc1,101%
2,CCCc1nc2ccccn2c1Nc1ccc(C(=O)NO)cc1,94.2%
3,Fc1ccc(Nc2ccc3cc(OCCCN4CCOCC4)ccc3n2)cc1F,59.3%
4,C=C1c2c(C)nn(-c3ccc(S(N)(=O)=O)cc3)c2N(C)C23CC1C1(C)c4c(C)nn(-c5ccc(S(N)(=O)=O)cc5)c4N(C)C(C)(CC12)C3 (stereo not drawn),42.2%
5,C=C1c2c(C)nn(-c3ccc(NC(C)=O)cc3)c2N(C)C23CC1C1(C)c4c(C)nn(-c5ccc(NC(C)=O)cc5)c4N(C)C(C)(CC12)C3 (stereo not drawn),43.8%
6,C[C@@H]1CC[C@@H]2[C@@H]1[C@H](OC(=O)c1ccc3ccccc3c1)[C@]1(C3CCCCC3)C[C@@H](OC(=O)CO)[C@@]2(C)O1,31.4%
7,CC(C)(C)c1ccc(C(=O)Nc2sc3c(c2C(N)=O)CCC(=O)C3)cc1,-2.29% (active)
8,N=c1ccn2c(n1)OC1C(O)C(CO)OC12 (stereo not drawn),40.9%
9,NC(=Nc1ccc(N)cc1)C(N)=Nc1ccc(N)cc1,104%
10,COc1ccc(/C=C(\C#N)n2nnc3cc(F)c(F)cc32)c(OC)c1OC,83.5%
11,C=C1c2c(C)nn(-c3ccc(O)cc3)c2N(C)C23C[C@@H]1C1(C)c4c(C)nn(-c5ccc(O)cc5)c4N(C)C(C)(C[C@H]12)C3 (stereo partly drawn),48%
12,CSc1ccc(Cl)c(C(=O)Nc2sccc2C(N)=O)c1,93.7%
13,C=C1c2c(C)nn(-c3ccc(N)cc3)c2N(C)C23CC1C1(C)c4c(C)nn(-c5ccc(N)cc5)c4N(C)C(C)(CC12)C3 (stereo not drawn),76.5%
14,CC(=O)Nc1ccc2c(c1)Cc1c(F)cccc1-2,83.7%
15,C=C(C)[C@@H]1CC[C@]2(CNCCO)CC[C@]3(C)[C@H](CC[C@@H]4[C@@]5(C)CCC(N)[C@@](C)(CO)[C@@H]5CC[C@]43C)[C@@H]12 (stereo partly drawn),10.1%
16,Cc1cnc(Nc2ccc(OCCN3CCCC3)cc2)nc1NCc1ccco1,68.5%
